Pf growth 96h – P. falciparum growth inhibition at 96 hour, primary screen for plastid delayed-death inhibitors; P. falciparum luciferase reporter growth, 96 h; Potency, µM (doses to about 28.7 µM), for the others: at the highest dose activity change, negative = inhibition, most hits filed as inhibitors; 320,000 compounds, 6.9% hits; AID 504834; also: potency is read from the fitted curve at half-maximal effect; % is scaled to controls: 0 for no effect and ±100 for the full control effect
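Cell-based qHTS: luciferase-tagged P. falciparum in erythrocytes (2% hematocrit, 0.05% parasitemia final) incubated with compounds for 96 hours, 37 C, 5% CO2; luciferase detection reagent then added and luminescence measured.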
Cycloheximide cs – counter-screen for Shiga toxin inhibitors: cycloheximide protein synthesis inhibition; cell reporter, cycloheximide protein synthesis inhibition counterscreen; max response, %; 300,000 compounds, 12% hits; AID 2314; in the data active = max response mostly above about 13%, no sharp cut-off; inactive = mostly below about 14%; also: read at 38.3 µM for the half of the compounds with a filed dose; 0% is about no effect
Shiga inhibitor – Shiga toxin inhibition; Vero cells, Shiga toxin protein synthesis inhibition reporter; inhibition, % at 38.7 µM; 290,000 compounds, 9.2% hits; in the data active = inhibition mostly above about 28%, no sharp cut-off; inactive = mostly below about 43%; also: 0% is about no effect
Pf growth 48h – P. falciparum growth inhibition at 48 hours (one generation); 310,000 compounds, 5.9% hits; Potency, µM (doses to about 28.7 µM), inactives show at the top dose activity change, negative = inhibition, hits mostly inhibitors; AID 504832; P. falciparum luciferase growth in erythrocytes, 48 h; also: potency is read from the fitted curve at half-maximal effect; % is scaled to controls: 0 for no effect and ±100 for the full control effect
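Luciferase-expressing parasites in RBCs, 2% Hct / 0.1% parasitemia final; RPMI 1640 + 0.5% Albumax; 37 C, 5% CO2, one generation; luminescence read-out, lower signal = inhibition.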
HCMV antiviral – inhibitors of human cytomegalovirus | HFF cells, HCMV-luciferase reporter, 72 h; hits give low values | activity change, negative = inhibition, % at 57.5 µM | 410,000 compounds, 4.5% hits; in the data active = activity change below about -60%; inconclusive = no clear call, values can overlap the other calls; inactive = above about -39%; also: % is scaled to controls: 0 for no effect and ±100 for the full control effect
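Two compound doses tested in HFFs infected with HCMV-luciferase, MOI 1 PFU/cell, 72 h at 37C. Lysate luminescence read with OneGlo; data normalized against buffer-only and 10uM Salinomycin inhibitor controls.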
* = called active by the depositor; i = inactive; ? = inconclusive; · = no result shown; + = active, no number; [ ] = remark or other dose. In the library only some 20% were active in any assay of this set; here they are far more common. Unless noted, calls follow the shape of the dose curve; as a rule, active = well fitted inhibition curve with a large enough effect; inconclusive = small, poorly fitted or top-dose-only effect, or another doubt; inactive = no such curve, though single readings can be large or run the other way.

SMILES	Pf growth 96h	Cycloheximide cs	Shiga inhibitor	Pf growth 48h	HCMV antiviral
CC(C)(C)C(=O)O/N=C(\N)c1ccc([N+](=O)[O-])s1	?	24*	22	?	-9
CSc1nc(C)c(C(=O)C[n+]2ccccc2)cc1C#N	-6%	-2	-2	?	-1
O=C1OC(/C(=C\Nc2cc(Cl)ccc2O)[N+](=O)[O-])c2ccccc21 (centres undefined)	?	5	15	10µM*	-77*
Fc1ccc(C2Nc3cccc4cccc(c34)N2)cc1	-1%	5	14	?	18
N=c1c(C(=O)NC2CCCCC2)cc2c(=O)n3ccccc3nc2n1CCc1ccccc1	1.7µM*	-3	29	1.5µM*	-4
Clc1ccc(-c2nc(C3CCCCC3)no2)cc1	-14%	32*	89*	117%	0
CSCCC(NC(N)=O)C(=O)Nc1ccc(C)cc1 (centres undefined)	29%	-2	-3	1%	-28
Cc1cccc(N(C(=O)C(F)(F)F)C(C(=O)NC2CCCCC2)c2cccs2)c1 (centres undefined)	9%	-2	-6	?	-19
CCCOc1ccc(NC(=O)CC2C(=O)N(c3ccc(OC)cc3)C(=O)N2CCc2ccncc2)cc1 (centres undefined)	·	·	·	·	-37
Cc1ccccc1-c1nc(CS(=O)(=O)CC(=O)NCCCc2ccccc2)c(C)o1	·	·	·	·	-21
COC(=O)[C@@H](NC(=O)N1CCC(Cc2ccccc2)CC1)C(C)C	16%	-1	23	-10%	-29
CCOc1ccc(C(C)=O)cc1CN1C(=O)NC(C)(C2CC2)C1=O (centres undefined)	?	9	-5	?	-10
Cc1ccc(CNC(=O)Nc2ccccc2)cc1	0%	33*	123*	193%	24
COC(=O)C1=C(c2ccccc2)C[C@@H]2CC[C@H]1N2C(=O)NCc1ccccc1	·	·	·	·	56
CC1=C2C3OC(=O)C(C)C3CCC2(C)C=C(Cl)C1=O (centres undefined)	·	·	·	·	-3
NS(=O)(=O)c1ccc(CCNC(=O)c2ccc([N+](=O)[O-])s2)cc1	?	4	6	?	-100*
Nc1cc(S(=O)(=O)Nc2ccccc2Cl)ccc1N1CCOCC1	-13%	4	4	?	-30
COc1ccc(Nc2nc(N)nc(CSc3nc4cc(OC)ccc4s3)n2)cc1	·	·	·	·	-18
CC(C)c1ccc(-n2nc3ccc(N)cc3n2)cc1	?	68*	77*	-4%	14
CCOC(=O)Cc1csc(NC(=O)Cc2ccc(Br)cc2)n1	42%	-3	9	-19%	-11
Cc1ccc(C)c(S(=O)(=O)N2CCC(c3nc4c(nnn4Cc4ccc5c(c4)OCCO5)c(=O)[nH]3)CC2)c1	-72%	2	-11	?	-15
CCOc1ccc2nc(-c3cc(NC(C)=O)ccc3O)sc2c1	47%	35*	51	168%	-8
COc1ccc(C(=O)Nc2ccccc2C(=O)Nc2cccnc2)cc1	69%	14	49*	5%	3
O=C(Nc1nccs1)c1ccccn1	?	67*	97*	85%	42
COc1ccc(C(=O)Nc2ccc(N3CCCCCC3)cc2)cc1S(=O)(=O)N1CCOCC1	?	·	·	12µM*	-86*
SMILES	Pf growth 96h	Cycloheximide cs	Shiga inhibitor	Pf growth 48h	HCMV antiviral
COc1ccc(-c2csc3ncnc(NCCN4CCOCC4)c23)cc1	?	-1	-19	·	-66*
CC1CCCN(C(=O)Nc2ccc(Br)cc2Cl)C1 (centres undefined)	49%	45*	96*	63%	31
Cc1c(Cl)c(C(=O)NNC(=S)Nc2ccc(F)cc2)nn1C	20%	34*	179*	30%	-5
Cn1cc(C(=O)N/N=C/C(Br)=C/c2ccccc2)ccc1=O	?	2	15	?	45
COc1ccc(S(=O)(=O)N2CCOCC2)cc1NC(=O)c1ccc(S(=O)(=O)N2CCCCC2)cc1	·	·	·	·	0
C[C@@H]1CCCCO[C@H](CN(C)C(=O)Nc2cccc3ccccc23)[C@@H](C)CN([C@H](C)CO)C(=O)c2cc(NC(=O)c3ccccc3)ccc2O1	·	·	·	·	-21
CCc1ccc(NC(=O)NCc2cccnc2)cc1	?	27*	10	64%	25
CCc1ccc(C2c3[nH]c4ccccc4c3CCN2C(=O)c2ccc(=O)n(C)n2)cc1 (centres undefined)	?	-2	-8	8.3µM*	36
CC(CNC(=O)c1sc2ncccc2c1-n1cccc1)c1ccccc1 (centres undefined)	·	·	·	·	-29
COc1ccc(-c2cc(C(=O)Nc3ccc(C)cc3)no2)cc1	18%	0	3	10%	43
CCCN(C(=O)CSc1cc(-c2ccccc2)c2ccc(OC)cc2n1)C1CCS(=O)(=O)C1 (centres undefined)	9.3µM*	1	-17	?	20

Screens (PubChem)
